This assay has as its system DAPK2. The following applies: concentration: 1 μM, replicates: in singlicate; n = 1.
Regarding `CN(C)S(=O)(=O)c1cc(-c2ccc3nccc(-c4cccc(S(N)(=O)=O)c4)c3c2)cnc1N` [GSK1669921], the “%Inh” value worked out at 8%.

For the compound `CCS(=O)(=O)c1ccc(OC)c(Nc2nccc(-c3c(-c4cccc(NC(=O)c5c(F)cccc5F)c4)nn4ncccc34)n2)c1` [GSK326180], the “%Inh” value stood at 0%.

Regarding `COc1cc(Nc2nccc(N3CCC(NC(=O)c4cc5ccccc5s4)C3)n2)cc(OC)c1OC` (stereo not drawn) [GSK1379760], the “%Inh” value was 20%.

Regarding `Cc1ccc(F)c(C(=O)Nc2cccc(-c3nn4ccccc4c3-c3ccnc(Nc4cccc(F)c4)n3)c2)c1F` [GSK361061], the “%Inh” value amounted to 10%.

As to `Clc1ccc(-c2nn3ncccc3c2-c2ccnc(Nc3ccc4c(c3)OCCO4)n2)cc1` [GW829116], the “%Inh” value is reported as 0%.

Take `CCCCc1nn2ncccc2c1-c1ccnc(Nc2ccc(N3CCN(C)CC3)cc2)n1` [GW684941]: the “%Inh” value is 0%.

With `CCn1c(-c2nonc2N)nc2c(C#CC(C)(C)O)ncc(OCCCCN)c21.O=C(O)C(F)(F)F.O=C(O)C(F)(F)F` [GSK507274], the “%Inh” value was 10%.

In the case of `O=C(NC1CCN(c2ccnc(Nc3ccc(F)cc3)n2)C1)c1cc2ccccc2s1` (stereo not drawn) [GSK1379716], the “%Inh” value was 15%.

With `COc1cc2c(cc1OCCN1CCNCC1)ncc1c3ccc(C#N)cc3[nH]c21`, the “%Inh” value worked out at 4%.

As to `COc1cc(Nc2nccc(N3CCC(NC(=O)Nc4cccc(C(C)=O)c4)C3)n2)cc(OC)c1OC` (stereo not drawn) [GSK1379753], the “%Inh” value is given as 0%.

As for `O=C(Nc1cccc(-c2nn3ccccc3c2-c2ccnc(Nc3cccc(C(F)(F)F)c3)n2)c1)c1c(F)cccc1F` [GSK292658], the “%Inh” value is 0%.

Turning to `CN(c1ccc(NC(=O)Nc2cc(C(F)(F)F)ccc2F)cc1)c1ccnc(Nc2ccc(S(N)(=O)=O)cc2)n1` [GW809893], the “%Inh” value turned out to be 0%.

In the case of `Cc1cccc(NC(=O)Nc2ccc(Oc3ncnc4ccn(C)c34)cc2)c1`, the “%Inh” value amounted to 0%.

`Cl.c1ccc(-c2ccc3c(Nc4ccc5[nH]ccc5c4)ccnc3c2)nc1` [GW440138]: the “%Inh” value worked out at 0%.

For the compound `CN1CCN(CCCNc2nccc(-c3c(-c4ccc(F)cc4)nn4cc(C(F)(F)F)ccc34)n2)CC1` [GW621581], the “%Inh” value stood at 0%.

Regarding `C[C@@H](Oc1cc(-n2cnc3cc(-c4ccnc(NCCS(C)(=O)=O)c4)ccc32)sc1C(N)=O)c1ccccc1Cl` [GSK907232], the “%Inh” value worked out at 12%.

In the case of `Cc1cccc(Nc2nc(N[C@H]3CCNC3)ncc2C(N)=O)c1.Cl` [GSK2197149], the “%Inh” value was found to be 51%.

For the compound `CCc1ccc(-c2ccc3c(c2)-c2c(cnn2C)S(=O)(=O)N3C)cc1`, the “%Inh” value amounted to 0%.

Regarding `COc1cc(Nc2ncc3c(C)nc(-c4cc5ccccc5[nH]4)n3n2)cc(OC)c1OC` [GW869516], the “%Inh” value is 0%.

Take `Cc1ccc(S(=O)(=O)Nc2ccc(Nc3nccc(Nc4cccc5[nH]ncc45)n3)cc2)cc1` [GSK581271]: the “%Inh” value turned out to be 0%.

Regarding `COc1ccc(Nc2nccc(NCCNC(=O)c3cc4ccccc4s3)n2)cc1` [GSK1379896], the “%Inh” value was found to be 2%.

On to `CN1CCN(Cc2cccc(-c3ccc4c(Nc5ccc(Oc6ccccc6)cc5)ccnc4c3)c2)CC1` [GW578342], for which the “%Inh” value worked out at 6%.

For the compound `COc1ccc(Nc2nccc(N3CCC(NC(=O)Nc4cccc(OC)c4)C3)n2)cc1` (stereo not drawn) [GSK1379742], the “%Inh” value came to 0%.

With `O=C(Nc1n[nH]c2cc(-c3ccoc3)ccc12)C1CC1` [SB-738481], the “%Inh” value is reported as 0%.

For the compound `Nc1ncnc2c1nc(-c1ccccc1)n2-c1ccccc1` [SKF-97293], the “%Inh” value is listed as 0%.

`COc1ccc(CNC(=O)NC2CCN(c3ccnc(Nc4ccc(F)cc4)n3)CC2)cc1` [GSK1379788]: the “%Inh” value is listed as 0%.

As to `Cc1occc1-c1ncc(OC[C@@H](N)Cc2c[nH]c3ccccc23)cc1-c1ccc2[nH]nc(C)c2c1.O=C(O)C(F)(F)F` [GSK682037], the “%Inh” value turned out to be 0%.

On to `c1ccc(-c2n[nH]cc2Nc2ccnc3ccccc23)nc1` [GW694077], for which the “%Inh” value is on record as 60%.

For `O=C(Nc1cccc(-c2nn3ncccc3c2-c2ccnc(Nc3ccccc3)n2)c1)c1c(F)cccc1F` [GSK198271], the “%Inh” value came to 0%.

As to `Nc1n[nH]c2cnc(-c3ccccc3)cc12` [SB-642124], the “%Inh” value came out at 0%.

For the compound `CC(=O)Nc1nc2cnc(Nc3cc(NC(=O)c4cccc(C5(C#N)CC5)c4Cl)ccc3C)nc2s1`, the “%Inh” value came out at 0%.

Take `O=C(Nc1n[nH]c2nc(-c3ccc(O)cc3)ccc12)C1CC1` [SB-710363]: the “%Inh” value turned out to be 0%.

Take `Cn1cc(-c2[nH]c3cc(NC(=O)[C@H](N)C4CCCCC4)cc4c3c2C=NNC4=O)cn1`: the “%Inh” value came to 98.7%.

These data come from PMC5540273 (PLoS ONE, 2017).
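Further: KINOMEscan kinase panel screen.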
